Reference: the supplement of paper PMC11732987, “Enantioselective OTUD7B fragment discovery through chemoproteomics screening and high-throughput optimisation” (Communications Chemistry, 2025)

How the values were obtained:
Experiment in all cases: log2 ratio of Biotin-Ahx-Ub-VS probe labelling (fragment/DMSO); higher = less target engagement (more negative = stronger competition), active = hit call of the paper (q ≤ 0.05, log2 ratio ≤ -1)
Conditions in all cases: compound concentration: 200 uM; treatment time: 3 h
USP34 = USP34 (UniProt Q70CQ2)
Sequence of USP34 (Q70CQ2 whole entry, the tested form may be a part): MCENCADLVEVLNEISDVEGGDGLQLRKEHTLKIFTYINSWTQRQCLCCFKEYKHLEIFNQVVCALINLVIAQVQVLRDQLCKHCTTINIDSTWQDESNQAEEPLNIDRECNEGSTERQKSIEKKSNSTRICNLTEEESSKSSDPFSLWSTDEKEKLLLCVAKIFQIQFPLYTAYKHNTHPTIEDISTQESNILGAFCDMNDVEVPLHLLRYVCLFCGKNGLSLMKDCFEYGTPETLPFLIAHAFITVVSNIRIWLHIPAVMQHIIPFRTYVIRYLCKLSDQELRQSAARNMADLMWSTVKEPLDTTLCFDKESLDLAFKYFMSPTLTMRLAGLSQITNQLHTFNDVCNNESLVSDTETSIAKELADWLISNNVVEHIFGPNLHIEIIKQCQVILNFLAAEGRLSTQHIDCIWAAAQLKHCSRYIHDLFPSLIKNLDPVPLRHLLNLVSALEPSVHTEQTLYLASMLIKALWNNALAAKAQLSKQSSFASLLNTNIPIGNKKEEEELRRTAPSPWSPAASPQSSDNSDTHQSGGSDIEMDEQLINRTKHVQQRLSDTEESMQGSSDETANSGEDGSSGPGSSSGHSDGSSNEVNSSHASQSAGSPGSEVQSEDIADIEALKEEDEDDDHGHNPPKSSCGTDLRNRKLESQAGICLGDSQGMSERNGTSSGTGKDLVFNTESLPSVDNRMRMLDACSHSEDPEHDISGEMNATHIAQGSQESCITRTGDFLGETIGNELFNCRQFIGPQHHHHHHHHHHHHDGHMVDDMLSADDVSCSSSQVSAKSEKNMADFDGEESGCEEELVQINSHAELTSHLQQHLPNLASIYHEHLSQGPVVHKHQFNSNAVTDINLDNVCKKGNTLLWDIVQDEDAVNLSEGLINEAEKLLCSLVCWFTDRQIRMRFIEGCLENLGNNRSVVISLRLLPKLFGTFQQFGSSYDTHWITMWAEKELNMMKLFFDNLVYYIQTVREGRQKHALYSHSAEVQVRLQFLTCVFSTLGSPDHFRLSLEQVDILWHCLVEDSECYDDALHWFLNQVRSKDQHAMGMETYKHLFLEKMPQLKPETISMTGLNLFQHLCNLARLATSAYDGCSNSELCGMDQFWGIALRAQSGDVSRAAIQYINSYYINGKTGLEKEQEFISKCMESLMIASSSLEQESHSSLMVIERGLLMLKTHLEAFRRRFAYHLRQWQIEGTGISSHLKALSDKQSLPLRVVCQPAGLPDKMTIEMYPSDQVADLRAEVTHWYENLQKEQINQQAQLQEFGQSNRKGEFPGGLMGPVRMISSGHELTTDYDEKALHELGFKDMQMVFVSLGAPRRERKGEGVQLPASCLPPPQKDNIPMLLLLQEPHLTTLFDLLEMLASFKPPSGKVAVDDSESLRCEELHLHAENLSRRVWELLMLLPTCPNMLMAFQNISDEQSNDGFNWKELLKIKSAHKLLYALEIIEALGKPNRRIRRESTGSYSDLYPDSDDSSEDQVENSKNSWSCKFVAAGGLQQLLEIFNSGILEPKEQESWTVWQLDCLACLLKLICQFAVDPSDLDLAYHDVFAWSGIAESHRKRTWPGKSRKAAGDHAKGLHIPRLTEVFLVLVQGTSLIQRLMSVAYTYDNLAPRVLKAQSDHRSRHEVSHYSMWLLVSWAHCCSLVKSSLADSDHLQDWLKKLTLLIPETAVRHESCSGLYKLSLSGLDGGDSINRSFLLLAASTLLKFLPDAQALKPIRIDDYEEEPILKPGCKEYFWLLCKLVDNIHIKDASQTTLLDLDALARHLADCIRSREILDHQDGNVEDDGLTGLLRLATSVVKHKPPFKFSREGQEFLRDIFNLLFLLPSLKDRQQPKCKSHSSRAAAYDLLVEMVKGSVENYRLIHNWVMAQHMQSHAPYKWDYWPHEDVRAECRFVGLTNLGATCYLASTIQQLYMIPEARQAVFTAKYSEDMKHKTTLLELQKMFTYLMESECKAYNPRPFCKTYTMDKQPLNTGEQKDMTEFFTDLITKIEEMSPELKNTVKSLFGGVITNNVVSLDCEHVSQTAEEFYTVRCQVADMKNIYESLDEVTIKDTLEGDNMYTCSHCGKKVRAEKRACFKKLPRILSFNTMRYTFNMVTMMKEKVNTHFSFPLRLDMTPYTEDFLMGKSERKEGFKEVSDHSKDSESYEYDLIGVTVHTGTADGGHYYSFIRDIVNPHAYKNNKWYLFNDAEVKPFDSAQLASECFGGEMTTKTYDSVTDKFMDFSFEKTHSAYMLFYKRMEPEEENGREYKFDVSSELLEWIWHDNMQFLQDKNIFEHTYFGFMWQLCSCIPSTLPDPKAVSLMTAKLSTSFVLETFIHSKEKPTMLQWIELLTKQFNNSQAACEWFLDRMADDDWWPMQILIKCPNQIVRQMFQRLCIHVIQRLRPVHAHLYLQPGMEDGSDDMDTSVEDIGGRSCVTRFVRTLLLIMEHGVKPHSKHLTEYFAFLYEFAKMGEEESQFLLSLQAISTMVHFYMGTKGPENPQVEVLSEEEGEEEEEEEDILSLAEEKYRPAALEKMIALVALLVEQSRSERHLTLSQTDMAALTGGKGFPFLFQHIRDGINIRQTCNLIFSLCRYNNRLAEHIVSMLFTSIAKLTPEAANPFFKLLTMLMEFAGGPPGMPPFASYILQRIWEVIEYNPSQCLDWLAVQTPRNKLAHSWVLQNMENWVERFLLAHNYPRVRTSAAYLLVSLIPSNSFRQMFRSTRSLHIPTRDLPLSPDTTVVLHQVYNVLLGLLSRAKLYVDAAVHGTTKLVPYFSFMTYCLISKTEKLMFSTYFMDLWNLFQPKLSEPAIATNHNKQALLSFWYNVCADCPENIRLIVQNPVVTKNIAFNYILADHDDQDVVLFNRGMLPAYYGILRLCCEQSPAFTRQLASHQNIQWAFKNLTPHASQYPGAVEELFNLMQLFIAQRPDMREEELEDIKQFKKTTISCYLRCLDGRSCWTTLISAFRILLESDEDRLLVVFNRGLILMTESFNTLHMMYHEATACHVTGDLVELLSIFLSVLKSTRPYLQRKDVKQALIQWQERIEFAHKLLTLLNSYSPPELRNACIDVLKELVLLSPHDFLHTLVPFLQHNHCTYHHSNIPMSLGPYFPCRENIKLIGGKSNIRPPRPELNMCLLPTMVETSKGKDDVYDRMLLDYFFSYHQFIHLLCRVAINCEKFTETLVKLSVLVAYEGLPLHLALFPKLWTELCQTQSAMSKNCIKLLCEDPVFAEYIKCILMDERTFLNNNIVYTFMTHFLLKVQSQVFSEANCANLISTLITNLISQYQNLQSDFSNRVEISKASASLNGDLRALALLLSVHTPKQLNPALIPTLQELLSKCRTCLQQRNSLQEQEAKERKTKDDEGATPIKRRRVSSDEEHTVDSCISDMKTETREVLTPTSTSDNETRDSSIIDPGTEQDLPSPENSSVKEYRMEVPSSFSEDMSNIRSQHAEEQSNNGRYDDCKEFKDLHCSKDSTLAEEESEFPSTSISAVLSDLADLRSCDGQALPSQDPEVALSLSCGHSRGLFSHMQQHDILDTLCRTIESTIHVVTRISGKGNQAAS
In short: (§1)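 The table lists average log2 ratios of fragment over vehicle, from an unpaired t-test on global-median-normalised Spectronaut label-free quantities. Proteins with ≥2 unique peptides were used. Samples were HEK293T lysate (495 µg) treated in triplicate with fragment at 200 µM or vehicle for 3 h, then with Biotin-Ahx-Ub-VS (0.5 µM final) for 1 h, with labelled DUBs NeutrAvidin-enriched and run by diaPASEF LC-MS/MS.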

USP36 = target: T1, USP36 (UniProt Q9P275)
T1 sequence (whole entry): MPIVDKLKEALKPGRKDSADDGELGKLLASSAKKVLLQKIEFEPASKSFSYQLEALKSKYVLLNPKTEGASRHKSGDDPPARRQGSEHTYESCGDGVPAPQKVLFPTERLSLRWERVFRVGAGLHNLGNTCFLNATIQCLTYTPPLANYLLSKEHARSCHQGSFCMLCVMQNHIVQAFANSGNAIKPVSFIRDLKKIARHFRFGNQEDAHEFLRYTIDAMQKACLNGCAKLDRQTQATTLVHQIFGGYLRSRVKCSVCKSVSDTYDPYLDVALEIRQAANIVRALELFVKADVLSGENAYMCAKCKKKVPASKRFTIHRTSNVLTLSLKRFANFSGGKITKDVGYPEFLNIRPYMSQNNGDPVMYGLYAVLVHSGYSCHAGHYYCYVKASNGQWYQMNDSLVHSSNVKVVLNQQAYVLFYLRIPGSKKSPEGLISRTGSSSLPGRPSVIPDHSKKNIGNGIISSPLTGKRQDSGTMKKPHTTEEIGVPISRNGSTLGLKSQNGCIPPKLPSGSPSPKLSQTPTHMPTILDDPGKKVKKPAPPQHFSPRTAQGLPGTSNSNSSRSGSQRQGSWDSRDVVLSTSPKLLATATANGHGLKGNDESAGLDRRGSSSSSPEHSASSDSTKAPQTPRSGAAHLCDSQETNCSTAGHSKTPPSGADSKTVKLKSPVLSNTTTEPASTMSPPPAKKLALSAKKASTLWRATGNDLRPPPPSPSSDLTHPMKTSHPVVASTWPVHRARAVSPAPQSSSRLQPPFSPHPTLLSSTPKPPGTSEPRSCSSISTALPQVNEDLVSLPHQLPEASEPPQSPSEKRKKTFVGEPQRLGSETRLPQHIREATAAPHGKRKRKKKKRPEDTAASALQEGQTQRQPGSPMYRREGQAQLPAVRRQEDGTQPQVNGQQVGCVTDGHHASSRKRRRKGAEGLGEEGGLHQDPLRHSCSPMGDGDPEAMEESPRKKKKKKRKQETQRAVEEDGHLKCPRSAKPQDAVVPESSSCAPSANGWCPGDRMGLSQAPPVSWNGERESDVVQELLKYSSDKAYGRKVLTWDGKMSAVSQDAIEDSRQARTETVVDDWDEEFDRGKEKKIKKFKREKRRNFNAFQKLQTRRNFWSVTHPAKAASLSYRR
In short: as §1

USP38 = target: T2, USP38 (UniProt Q8NB14)
T2 sequence (whole entry): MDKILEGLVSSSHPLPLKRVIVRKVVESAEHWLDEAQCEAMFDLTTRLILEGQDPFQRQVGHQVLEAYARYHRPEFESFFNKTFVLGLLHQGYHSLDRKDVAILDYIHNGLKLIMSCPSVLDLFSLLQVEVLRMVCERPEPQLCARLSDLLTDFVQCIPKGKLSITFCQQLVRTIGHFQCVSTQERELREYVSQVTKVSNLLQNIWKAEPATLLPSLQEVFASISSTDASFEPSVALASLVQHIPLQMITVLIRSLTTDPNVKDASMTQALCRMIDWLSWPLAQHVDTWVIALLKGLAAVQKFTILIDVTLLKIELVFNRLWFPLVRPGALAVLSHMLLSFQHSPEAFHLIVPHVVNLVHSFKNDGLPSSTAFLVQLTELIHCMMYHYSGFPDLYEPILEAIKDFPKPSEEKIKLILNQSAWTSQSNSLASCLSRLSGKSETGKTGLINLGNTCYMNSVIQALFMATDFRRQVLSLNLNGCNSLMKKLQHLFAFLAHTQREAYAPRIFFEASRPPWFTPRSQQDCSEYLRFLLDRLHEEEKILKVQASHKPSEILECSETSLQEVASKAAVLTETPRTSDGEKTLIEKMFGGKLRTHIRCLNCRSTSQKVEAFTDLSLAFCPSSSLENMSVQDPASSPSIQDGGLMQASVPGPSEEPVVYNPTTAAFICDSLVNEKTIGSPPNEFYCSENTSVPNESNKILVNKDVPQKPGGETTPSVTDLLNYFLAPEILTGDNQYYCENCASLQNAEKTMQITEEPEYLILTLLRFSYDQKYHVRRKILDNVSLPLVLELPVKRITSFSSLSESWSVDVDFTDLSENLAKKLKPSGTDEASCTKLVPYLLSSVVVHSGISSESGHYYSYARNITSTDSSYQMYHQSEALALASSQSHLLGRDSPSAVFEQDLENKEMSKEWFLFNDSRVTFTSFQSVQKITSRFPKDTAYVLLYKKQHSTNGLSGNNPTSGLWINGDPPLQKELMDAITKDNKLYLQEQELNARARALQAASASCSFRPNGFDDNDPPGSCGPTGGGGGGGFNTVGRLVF
In short: as §1

USP39 = target: T3, USP39 (UniProt Q53GS9)
T3 sequence (whole entry): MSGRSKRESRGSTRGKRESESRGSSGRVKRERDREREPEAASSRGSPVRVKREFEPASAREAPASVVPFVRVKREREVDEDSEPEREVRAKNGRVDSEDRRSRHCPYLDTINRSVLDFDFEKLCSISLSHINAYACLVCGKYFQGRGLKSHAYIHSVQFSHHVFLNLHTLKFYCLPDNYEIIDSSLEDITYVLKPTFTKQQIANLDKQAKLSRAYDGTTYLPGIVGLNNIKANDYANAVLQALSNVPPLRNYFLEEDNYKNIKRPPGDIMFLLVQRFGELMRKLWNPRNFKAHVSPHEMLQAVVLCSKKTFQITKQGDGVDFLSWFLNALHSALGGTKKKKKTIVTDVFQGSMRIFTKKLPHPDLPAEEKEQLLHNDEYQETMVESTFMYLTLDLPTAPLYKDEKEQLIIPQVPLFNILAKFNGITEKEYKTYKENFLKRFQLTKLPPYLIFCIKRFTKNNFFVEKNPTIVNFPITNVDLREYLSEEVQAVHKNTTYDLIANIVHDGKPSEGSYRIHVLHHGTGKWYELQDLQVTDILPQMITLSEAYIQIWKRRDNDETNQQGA
In short: as §1

USP4 = target: T4, USP4 (UniProt Q13107)
T4 sequence (whole entry): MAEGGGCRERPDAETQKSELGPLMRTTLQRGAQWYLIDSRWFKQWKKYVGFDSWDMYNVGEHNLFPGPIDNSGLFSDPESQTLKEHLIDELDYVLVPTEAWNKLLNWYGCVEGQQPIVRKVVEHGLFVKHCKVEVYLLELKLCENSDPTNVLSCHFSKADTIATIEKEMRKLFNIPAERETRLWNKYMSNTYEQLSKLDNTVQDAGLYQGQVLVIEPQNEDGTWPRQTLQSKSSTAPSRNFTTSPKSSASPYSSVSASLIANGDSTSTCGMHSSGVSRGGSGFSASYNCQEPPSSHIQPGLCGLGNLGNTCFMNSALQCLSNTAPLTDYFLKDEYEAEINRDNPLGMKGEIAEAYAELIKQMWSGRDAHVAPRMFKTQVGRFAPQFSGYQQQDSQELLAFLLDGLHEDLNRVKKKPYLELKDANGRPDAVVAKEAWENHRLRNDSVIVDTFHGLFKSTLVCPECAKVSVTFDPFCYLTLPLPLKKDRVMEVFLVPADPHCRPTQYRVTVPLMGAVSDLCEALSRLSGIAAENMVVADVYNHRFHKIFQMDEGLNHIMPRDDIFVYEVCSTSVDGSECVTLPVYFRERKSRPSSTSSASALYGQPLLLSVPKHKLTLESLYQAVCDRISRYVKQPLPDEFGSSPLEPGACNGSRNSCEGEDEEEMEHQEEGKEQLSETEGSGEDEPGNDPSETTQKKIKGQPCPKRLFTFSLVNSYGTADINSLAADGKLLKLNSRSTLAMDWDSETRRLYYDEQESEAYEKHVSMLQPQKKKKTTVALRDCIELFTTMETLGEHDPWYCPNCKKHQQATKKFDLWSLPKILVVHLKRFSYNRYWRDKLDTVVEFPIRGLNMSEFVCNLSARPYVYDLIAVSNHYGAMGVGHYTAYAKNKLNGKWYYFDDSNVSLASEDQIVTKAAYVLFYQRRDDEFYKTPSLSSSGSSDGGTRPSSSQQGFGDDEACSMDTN
In short: as §1

Measured: log2 ratio of Biotin-Ahx-Ub-VS probe labelling

O=C(CCl)Nc1ccc2c(c1)OC(F)(F)O2
inactive: USP34 -0.119 | USP36 0.029 | USP38 0.122 | USP39 0.433 | USP4 0.0436
